# Assay results published in PubChem BioAssay.
# Assay: COS7 lysate on small-molecule microarray, probe aHis, 635 nm (AID 1123);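 further: z-score combines 667nm fluorescence intensity with signal-to-noise per printed compound spot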
# Settings: COS7 cell lysate, fluorescence, higher = more signal
row,SMILES,composite z-score
1,C[C@@H]1ON(c2ccccc2)[C@H](c2ccccc2)[C@H]1C(=O)N1C(=O)OC[C@H]1Cc1ccccc1,0.514
2,COCCCNC(=O)[C@@H]1c2ccccc2C(=O)N(c2ccc(C)cn2)[C@H]1c1ccc(CO)cc1,-0.908
3,CC(=O)NCCCC[C@@H]1NC(=O)[C@H]2C[C@@H](C(=O)NCCCCCN)[C@@H](c3cccc(OCCO)c3)N2C1=O,0.898
4,C=CCOC(=O)[C@@H]1[C@H]2C(=O)O[C@H](c3ccccc3)[C@H](c3ccccc3)N2[C@H](c2ccc(OCCOC(=O)[C@H]3C[C@H]4C(=O)N[C@@H](Cc5ccccc5)C(=O)N4[C@H]3c3cccc(OCCO)c3)cc2)[C@@]12C(=O)Nc1ccc(I)cc12,0.798
5,O=C(Nc1cc(Br)ccc1C(=O)NCc1cccc(O)c1)c1ccccc1,0.891
6,CC(C)CCC[C@@H](C)[C@H]1CC[C@@]2(C)C3=C(CC[C@]12C)[C@@]1(C)CC[C@H](OC(=O)C(C)(C)C)C(C)(C)C1CC3 (some centres not stated),1.25
7,COC(=O)[C@@]1(Cc2ccccc2)[C@H]2c3cc(C(=O)N(C)C)n(Cc4ccc(O)c(OC)c4)c3C[C@H]2CN1C(=O)c1ccccc1,2.17
8,CC(C)C[C@H]1NC(=O)[C@H](C)NC(=O)[C@@]23C(=O)N[C@@H](Cc4ccccc4)C2[C@H](C)[C@@]2(C)O[C@H]2C3/C=C/C/C=C\CNC1=O (some centres not stated),-0.38
9,NCCCCCCNC(=O)[C@H]1C[C@H]2C(=O)N3CCC[C@H]3C(=O)N2[C@H]1c1ccc(O)cc1,0.307
10,COC(=O)C(CC#Cc1ccc2c(c1)[C@]1(C(=O)N2)[C@H](c2ccc(OCCO)cc2)N2[C@H](c3ccccc3)[C@H](c3ccccc3)OC(=O)[C@H]2[C@@H]1C(=O)O)C(=O)OC,1.37
11,O=C1O[C@H](c2ccccc2)[C@H](c2ccccc2)N2[C@H]1[C@@H](C(=O)N1CCN(c3ncccn3)CC1)[C@]1(C(=O)Nc3ccc(C#CCCO)cc31)[C@H]2c1ccc(OCCO)cc1,1.96
12,NC(=O)NCC#Cc1ccc2c(c1)[C@]1(C(=O)N2)[C@H](c2ccc(OCCO)cc2)N2[C@H](c3ccccc3)[C@H](c3ccccc3)OC(=O)[C@H]2[C@@H]1C(=O)N1CCCCCCC1,2.81
13,CN(C)C(=O)[C@@]1(CCS(=O)(=O)c2ccccc2)N=C(c2ccc(OCCCO)cc2)O[C@H]1c1ccccc1CN=[N+]=[N-],2.45
14,COc1ccc(CCNC(=O)[C@@H]2c3ccccc3C(=O)N(Cc3ccccc3C(F)(F)F)[C@H]2c2ccc(CO)cc2)cc1,1.29
15,O=C1O[C@H](c2ccccc2)[C@H](c2ccccc2)N2[C@H]1[C@@H](C(=O)NC[C@H](O)c1ccccc1)[C@]1(C(=O)Nc3ccccc31)[C@H]2c1ccccc1OCCO,1.84
16,C=C(CCCC)/C(=C/C[C@H](OC(=O)c1ccncc1)c1ccc(CO)o1)c1cc(C(=O)OC)ccc1OC,1.38
17,CCCCCCCCCCC(O)C1C=CC2C(=O)NC(=O)C2N1Nc1ccccn1 (configuration not stated),1.85
18,COC(=O)[C@@]1(Cc2ccc(OC)cc2)[C@H]2c3cc(C(=O)N4CCCC4)n(Cc4ccc(C)o4)c3C[C@H]2CN1C(=O)c1ccccc1,1.23
19,C=C(/C(=C/C[C@@H](OC(=O)c1ccncc1)c1cccc(OCCO)c1)c1cc(C(=O)OC)ccc1OC)C(C)C,1.23
20,CCOC(=O)C[C@H]1[C@H](OC(=O)Cc2ccc3c(c2)OCO3)[C@@H](NC(=O)c2ccccc2)c2cc(OCCCO)ccc2N1C(=O)c1ccccc1,0.525
21,CCCC=C(CCC)[C@@H](NS(=O)(=O)c1ccccc1)c1ccc(C(F)(F)F)cc1,2.65
22,C=C[C@H](C)[C@H](OC(=O)Nc1ccc(SC)cc1)c1ccc(O)c2ccccc12,0.518
23,CC1(C)[C@@H]2CC(C(O)C3C=CC4C(=O)N(c5ccccc5)C(=O)C4N3Nc3ccccc3F)=C[C@@H]1C2 (some centres not stated),2.66
24,COC(=O)c1ccc(OC)c(/C=C\CC(CCc2ccccc2)OC(=O)c2ccncc2)c1 (configuration not stated),0.721
25,O=C1C2C=CC(C(O)c3ccc(Br)cc3)N(Nc3ccccc3)C2C(=O)N1c1ccccc1 (configuration not stated),1.76
26,COCCOC(=O)N1C(=O)[C@@]2(c3cc(C#Cc4ccc(OC)cc4)ccc31)[C@H](C(=O)N1CCc3cc(OC)c(OC)cc3C1)[C@H]1C(=O)O[C@H](c3ccccc3)[C@H](c3ccccc3)N1[C@@H]2c1ccc(OCCO)cc1,-0.0346
27,C=CCC(OC(C)=O)[C@@H]1[C@@H](N(Cc2ccc(-c3cccc(C(F)(F)F)c3)o2)C(=O)c2cccc3ccccc23)c2cc(OCCCO)ccc2N1C(=O)c1ccc(-c2ccccc2)cc1 (some centres not stated),-0.647
